Measured values from the supplement of paper PMC11732987, “Enantioselective OTUD7B fragment discovery through chemoproteomics screening and high-throughput optimisation” (Communications Chemistry, 2025).

Legend:
Assay in all cases: log2 ratio of Biotin-Ahx-Ub-VS probe labelling (fragment/DMSO); higher = less target engagement (more negative = stronger competition), active = hit call of the paper (q ≤ 0.05, log2 ratio ≤ -1)
Conditions in all cases: compound concentration: 200 uM; treatment time: 3 h
[1] = molecular target: T1, USP19 (UniProt O94966)
T1 sequence (whole entry): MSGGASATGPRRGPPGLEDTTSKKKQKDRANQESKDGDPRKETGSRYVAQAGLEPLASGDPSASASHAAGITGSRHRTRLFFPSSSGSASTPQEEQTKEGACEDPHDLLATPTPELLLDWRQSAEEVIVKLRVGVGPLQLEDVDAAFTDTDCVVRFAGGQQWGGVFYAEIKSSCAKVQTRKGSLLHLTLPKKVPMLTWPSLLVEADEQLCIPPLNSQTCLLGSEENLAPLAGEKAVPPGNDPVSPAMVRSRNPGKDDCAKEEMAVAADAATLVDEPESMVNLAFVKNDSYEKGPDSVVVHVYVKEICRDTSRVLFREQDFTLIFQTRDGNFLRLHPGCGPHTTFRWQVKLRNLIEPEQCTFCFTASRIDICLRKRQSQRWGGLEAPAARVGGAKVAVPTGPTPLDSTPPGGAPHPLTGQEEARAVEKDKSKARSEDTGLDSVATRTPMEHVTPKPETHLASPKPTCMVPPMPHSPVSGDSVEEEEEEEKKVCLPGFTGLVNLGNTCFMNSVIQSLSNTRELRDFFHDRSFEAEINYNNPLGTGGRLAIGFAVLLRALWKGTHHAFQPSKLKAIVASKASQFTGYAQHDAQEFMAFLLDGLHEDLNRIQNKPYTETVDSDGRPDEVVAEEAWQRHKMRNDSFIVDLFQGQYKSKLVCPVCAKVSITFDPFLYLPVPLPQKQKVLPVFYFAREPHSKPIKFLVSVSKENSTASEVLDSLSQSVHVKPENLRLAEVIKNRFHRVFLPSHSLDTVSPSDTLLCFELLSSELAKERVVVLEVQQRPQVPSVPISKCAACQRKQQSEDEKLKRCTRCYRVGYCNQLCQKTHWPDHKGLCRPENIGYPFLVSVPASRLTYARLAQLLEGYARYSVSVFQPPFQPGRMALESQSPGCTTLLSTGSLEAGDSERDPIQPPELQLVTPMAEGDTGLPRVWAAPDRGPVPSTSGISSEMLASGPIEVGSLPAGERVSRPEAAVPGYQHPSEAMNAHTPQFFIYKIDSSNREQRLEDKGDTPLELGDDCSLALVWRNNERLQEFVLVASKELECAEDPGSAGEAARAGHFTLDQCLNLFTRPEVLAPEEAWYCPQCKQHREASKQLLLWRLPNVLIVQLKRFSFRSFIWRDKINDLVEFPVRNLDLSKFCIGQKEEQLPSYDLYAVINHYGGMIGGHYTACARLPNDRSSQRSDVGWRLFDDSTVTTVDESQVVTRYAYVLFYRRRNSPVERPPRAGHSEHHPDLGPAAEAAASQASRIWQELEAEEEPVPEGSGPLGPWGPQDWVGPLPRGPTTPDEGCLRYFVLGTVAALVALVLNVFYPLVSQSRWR
Method in brief: (§1)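 Labelling with Biotin-Ahx-Ub-VS (0.5 µM final, 1 h) followed a 3 h triplicate treatment of HEK293T lysate (495 µg per sample, Tris/CHAPS/IGEPAL buffer with protease inhibitors) with fragment at 200 µM or vehicle. Labelled DUBs were NeutrAvidin-enriched, digested with LysC and trypsin, and run by diaPASEF LC-MS/MS. The values, average log2 fragment/vehicle ratios by unpaired t-test, come from global-median-normalised Spectronaut label-free quantities. Proteins with ≥2 unique peptides were used.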

[2] = molecular target: USP24 (UniProt Q9UPU5)
Chain of USP24 (Q9UPU5 whole entry): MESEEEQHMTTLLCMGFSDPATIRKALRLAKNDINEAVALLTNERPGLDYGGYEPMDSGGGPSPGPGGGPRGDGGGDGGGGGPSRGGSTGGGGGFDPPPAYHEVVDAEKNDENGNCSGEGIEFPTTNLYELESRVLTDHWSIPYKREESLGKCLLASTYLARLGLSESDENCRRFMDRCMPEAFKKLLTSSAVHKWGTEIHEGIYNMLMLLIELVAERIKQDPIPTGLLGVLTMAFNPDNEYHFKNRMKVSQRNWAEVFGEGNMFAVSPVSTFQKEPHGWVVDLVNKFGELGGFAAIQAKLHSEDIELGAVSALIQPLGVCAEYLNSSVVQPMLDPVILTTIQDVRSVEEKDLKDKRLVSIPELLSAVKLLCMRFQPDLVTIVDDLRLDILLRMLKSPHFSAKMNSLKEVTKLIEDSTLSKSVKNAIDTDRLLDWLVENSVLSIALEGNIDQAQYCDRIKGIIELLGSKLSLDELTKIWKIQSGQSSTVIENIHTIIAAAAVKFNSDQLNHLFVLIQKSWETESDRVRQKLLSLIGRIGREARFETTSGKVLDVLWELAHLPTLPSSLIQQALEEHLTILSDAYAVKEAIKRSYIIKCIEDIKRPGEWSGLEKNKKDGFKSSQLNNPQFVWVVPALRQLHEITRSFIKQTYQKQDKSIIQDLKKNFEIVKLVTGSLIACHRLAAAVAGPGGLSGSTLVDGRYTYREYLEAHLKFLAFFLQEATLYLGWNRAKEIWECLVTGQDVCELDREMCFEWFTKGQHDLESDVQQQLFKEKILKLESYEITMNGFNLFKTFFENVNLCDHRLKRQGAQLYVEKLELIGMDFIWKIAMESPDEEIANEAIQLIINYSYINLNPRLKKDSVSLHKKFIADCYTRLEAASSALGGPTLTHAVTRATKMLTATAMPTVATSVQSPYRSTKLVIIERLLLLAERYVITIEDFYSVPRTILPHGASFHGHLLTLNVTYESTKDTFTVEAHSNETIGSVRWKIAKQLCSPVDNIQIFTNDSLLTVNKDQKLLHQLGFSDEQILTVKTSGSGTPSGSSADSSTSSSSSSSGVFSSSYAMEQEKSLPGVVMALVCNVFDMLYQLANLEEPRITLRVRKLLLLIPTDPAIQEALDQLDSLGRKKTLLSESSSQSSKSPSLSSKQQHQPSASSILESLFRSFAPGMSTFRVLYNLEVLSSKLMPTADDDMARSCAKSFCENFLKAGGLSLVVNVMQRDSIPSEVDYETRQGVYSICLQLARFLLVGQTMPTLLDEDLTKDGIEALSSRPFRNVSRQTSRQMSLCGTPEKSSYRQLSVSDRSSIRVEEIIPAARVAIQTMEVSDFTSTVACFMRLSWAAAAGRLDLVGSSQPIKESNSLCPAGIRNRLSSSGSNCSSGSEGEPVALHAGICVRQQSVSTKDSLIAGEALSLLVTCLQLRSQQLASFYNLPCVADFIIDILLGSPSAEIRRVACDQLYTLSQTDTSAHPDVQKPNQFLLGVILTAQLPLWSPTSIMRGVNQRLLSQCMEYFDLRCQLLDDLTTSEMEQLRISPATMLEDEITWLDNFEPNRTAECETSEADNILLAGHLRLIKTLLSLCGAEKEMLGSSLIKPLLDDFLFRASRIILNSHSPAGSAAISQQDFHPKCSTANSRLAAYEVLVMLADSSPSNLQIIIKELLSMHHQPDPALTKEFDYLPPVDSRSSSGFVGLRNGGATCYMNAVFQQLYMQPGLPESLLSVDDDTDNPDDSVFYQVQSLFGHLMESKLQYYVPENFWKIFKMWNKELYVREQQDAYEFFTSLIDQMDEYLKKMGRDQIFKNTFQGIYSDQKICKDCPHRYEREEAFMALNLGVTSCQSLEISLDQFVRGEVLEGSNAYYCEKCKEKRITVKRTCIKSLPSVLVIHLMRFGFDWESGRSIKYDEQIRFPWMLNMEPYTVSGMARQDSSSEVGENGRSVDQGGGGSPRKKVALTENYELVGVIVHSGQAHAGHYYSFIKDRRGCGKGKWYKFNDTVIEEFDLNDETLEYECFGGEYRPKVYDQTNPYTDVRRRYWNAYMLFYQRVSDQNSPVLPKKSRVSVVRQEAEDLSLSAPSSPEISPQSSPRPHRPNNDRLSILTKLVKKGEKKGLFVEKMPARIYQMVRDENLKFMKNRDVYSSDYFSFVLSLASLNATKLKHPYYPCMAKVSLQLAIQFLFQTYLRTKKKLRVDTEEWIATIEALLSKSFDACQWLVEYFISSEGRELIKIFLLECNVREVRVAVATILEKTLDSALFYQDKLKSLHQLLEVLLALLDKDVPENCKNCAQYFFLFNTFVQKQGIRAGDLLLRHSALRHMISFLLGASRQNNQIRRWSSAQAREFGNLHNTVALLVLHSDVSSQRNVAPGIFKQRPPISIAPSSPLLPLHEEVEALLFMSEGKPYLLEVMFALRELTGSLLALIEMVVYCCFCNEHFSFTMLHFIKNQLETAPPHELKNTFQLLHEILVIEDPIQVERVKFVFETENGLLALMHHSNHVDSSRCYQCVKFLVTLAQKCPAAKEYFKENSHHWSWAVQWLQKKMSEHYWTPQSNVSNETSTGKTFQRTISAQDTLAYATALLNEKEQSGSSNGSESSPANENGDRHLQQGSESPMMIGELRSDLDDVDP
Method in brief: as §1

[3] = molecular target: T2, USP25 (UniProt Q9UHP3)
T2 sequence (whole entry): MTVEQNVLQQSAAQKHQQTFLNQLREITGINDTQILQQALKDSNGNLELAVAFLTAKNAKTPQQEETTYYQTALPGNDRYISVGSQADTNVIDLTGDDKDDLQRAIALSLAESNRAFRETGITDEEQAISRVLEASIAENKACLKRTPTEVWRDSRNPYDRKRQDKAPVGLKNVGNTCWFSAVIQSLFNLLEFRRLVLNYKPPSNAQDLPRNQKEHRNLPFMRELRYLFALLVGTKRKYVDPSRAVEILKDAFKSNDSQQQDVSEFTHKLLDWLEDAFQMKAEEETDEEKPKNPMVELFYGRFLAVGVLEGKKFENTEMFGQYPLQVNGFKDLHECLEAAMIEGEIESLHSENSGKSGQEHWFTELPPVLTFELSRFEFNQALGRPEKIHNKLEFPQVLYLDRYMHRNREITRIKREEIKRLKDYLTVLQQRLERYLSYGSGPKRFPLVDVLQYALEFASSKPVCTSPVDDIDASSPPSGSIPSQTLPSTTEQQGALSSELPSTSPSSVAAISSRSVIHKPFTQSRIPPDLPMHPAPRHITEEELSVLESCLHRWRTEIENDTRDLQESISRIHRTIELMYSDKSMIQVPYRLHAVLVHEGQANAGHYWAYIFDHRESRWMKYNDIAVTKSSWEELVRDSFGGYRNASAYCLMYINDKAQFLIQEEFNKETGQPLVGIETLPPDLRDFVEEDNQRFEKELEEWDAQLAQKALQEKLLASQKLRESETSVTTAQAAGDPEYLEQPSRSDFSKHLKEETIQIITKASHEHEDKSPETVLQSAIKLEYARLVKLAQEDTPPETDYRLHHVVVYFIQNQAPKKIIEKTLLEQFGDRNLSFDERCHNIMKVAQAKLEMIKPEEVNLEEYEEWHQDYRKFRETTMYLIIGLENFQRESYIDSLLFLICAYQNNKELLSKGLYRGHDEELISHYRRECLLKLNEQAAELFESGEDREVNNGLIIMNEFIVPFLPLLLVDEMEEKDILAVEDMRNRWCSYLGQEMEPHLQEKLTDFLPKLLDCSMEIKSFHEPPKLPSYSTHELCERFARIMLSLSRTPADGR
Method in brief: as §1

[4] = molecular target: T3, USP28 (UniProt Q96RU2)
T3 sequence (whole entry): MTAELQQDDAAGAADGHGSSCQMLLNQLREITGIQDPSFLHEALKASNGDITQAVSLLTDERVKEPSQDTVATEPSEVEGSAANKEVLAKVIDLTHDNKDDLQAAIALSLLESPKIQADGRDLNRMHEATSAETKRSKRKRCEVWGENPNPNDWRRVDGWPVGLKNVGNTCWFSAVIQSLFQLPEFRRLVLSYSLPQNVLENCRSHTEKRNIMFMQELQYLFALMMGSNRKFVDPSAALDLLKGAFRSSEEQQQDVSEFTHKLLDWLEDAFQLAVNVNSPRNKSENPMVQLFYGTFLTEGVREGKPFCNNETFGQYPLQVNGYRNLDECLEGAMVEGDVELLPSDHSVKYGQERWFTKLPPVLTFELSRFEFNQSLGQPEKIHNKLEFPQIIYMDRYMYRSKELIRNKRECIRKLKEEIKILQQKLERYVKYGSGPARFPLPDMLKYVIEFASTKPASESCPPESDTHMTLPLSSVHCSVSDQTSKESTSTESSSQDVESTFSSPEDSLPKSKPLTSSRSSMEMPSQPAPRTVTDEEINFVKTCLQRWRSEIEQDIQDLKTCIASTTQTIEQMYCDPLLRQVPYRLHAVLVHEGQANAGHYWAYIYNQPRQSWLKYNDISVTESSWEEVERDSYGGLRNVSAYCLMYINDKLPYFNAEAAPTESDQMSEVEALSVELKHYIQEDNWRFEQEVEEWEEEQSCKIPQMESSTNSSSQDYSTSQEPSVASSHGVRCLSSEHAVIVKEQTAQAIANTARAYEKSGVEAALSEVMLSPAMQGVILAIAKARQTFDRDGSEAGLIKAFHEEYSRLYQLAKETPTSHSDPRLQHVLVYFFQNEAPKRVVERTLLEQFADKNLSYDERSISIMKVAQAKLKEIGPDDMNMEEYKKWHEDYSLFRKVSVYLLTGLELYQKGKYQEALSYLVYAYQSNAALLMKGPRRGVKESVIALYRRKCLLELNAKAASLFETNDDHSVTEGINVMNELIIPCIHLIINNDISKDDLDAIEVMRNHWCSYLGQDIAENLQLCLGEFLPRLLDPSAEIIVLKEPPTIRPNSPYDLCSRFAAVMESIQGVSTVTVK
Method in brief: as §1

Measured: log2 ratio of Biotin-Ahx-Ub-VS probe labelling

CC(C)n1nccc1NC(=O)CCl
inactive: [1] -0.0967 | [2] -0.207 | [3] -0.514 | [4] -0.651
